CHX counter = Cycloheximide Counterscreen for Small Molecule Inhibitors of Shiga Toxin; cell reporter, cycloheximide protein synthesis inhibition counterscreen; max response, %; AID 2314, 2010; 300,000 compounds, 12% hits; in the data active = max response mostly above about 13%, no sharp cut-off; inactive = mostly below about 14%; note: read at 38.3 µM for the half of the compounds with a filed dose
NS1 inh = qHTS Assay for Inhibitors of Influenza NS1 Protein Function; 270,000 compounds, 0.4% hits; Potency, µM (doses to about 46.1 µM); calls by dose curve; note: actives are rising curves; nearly all actives have a fitted effect of over 50% in size
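Recovery from NS1-induced slow growth read by OD600 in budding yeast switched to galactose assay medium (pH 6.0, -URA) at 1:100 dilution. Compound 23 nl per well; the matching strain lacking NS1 serves as control.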
Shiga inhibitor = A qHTS for Small Molecule Inhibitors of Shiga Toxin; AID 2315, 2010; Vero cells, Shiga toxin protein synthesis inhibition reporter; 290,000 compounds, 9.2% hits; inhibition, % at 38.7 µM; in the data active = inhibition mostly above about 28%, no sharp cut-off; inactive = mostly below about 43%
Pf growth 48h = Primary qHTS for delayed death inhibitors of the malarial parasite plastid, 48 hour incubation | AID 504832, 2011 | 310,000 compounds, 5.9% hits | Potency, µM (top dose mostly 28.7 µM), hits mostly inhibitors | P. falciparum luciferase growth in erythrocytes, 48 h
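Read-out is firefly luciferase luminescence from an integrated reporter in P. falciparum, so falling signal marks reduced parasite growth. Infected erythrocytes were at 2% hematocrit and 0.1% parasitemia (final) in Albumax-supplemented RPMI 1640.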
FBPA Giardia inh = qHTS Assay for Inhibitors of Fructose-1,6-bisphosphate Aldolase from Giardia Lamblia; Potency, µM (titrated, usually from 59.6 µM), hits mostly inhibitors; A8B2U2; 290,000 compounds, 0.71% hits; purified Giardia FBPA; note: nearly all actives have a fitted effect of over 55% in size
Target sequence (A8B2U2 whole entry, looked up): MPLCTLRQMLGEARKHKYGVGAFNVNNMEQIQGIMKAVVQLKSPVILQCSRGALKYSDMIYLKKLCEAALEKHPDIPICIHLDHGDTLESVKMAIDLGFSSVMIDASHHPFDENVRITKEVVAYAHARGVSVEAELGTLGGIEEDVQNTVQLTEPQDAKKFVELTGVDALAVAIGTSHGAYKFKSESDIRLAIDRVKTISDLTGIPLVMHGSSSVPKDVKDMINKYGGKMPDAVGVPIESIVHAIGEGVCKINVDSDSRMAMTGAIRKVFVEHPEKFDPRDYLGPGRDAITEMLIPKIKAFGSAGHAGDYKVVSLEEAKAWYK
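Giardia FBPA (40 nM reagent) was preincubated 10 min at RT with compound (up to 57.5 uM final), then substrate plus GAPDH/TPI/NAD/arsenate coupling system with diaphorase/resazurin was added; resorufin fluorescence (525/598 nm) was read after 20 min.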
Pf growth 96h = Primary qHTS for delayed death inhibitors of the malarial parasite plastid, 96 hour incubation. P. falciparum luciferase reporter growth, 96 h. Potency, µM (titrated, usually from 28.7 µM), most hits filed as inhibitors. 320,000 compounds, 6.9% hits. AID 504834, 2011
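Delayed-death screen, second-generation endpoint: infected erythrocytes, 2% hematocrit, 0.05% parasitemia final; 96 hours at 37 C, 5% CO2; luciferase detection reagent; luminescence decrease equals reduced growth.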
Each line names hits and unclear results; the compound was inactive in the other large screens. Sampled rows, rich in hits. Any-hit rate of the full collection: about 21%. Unless noted, calls come from the whole dose curve; as a rule, active = well fitted curve in the direction sought with a large enough effect; inconclusive = small, poorly fitted or top-dose-only effect, or another doubt; inactive = no such curve, though single readings can be large; an effect the other way counts as inactive or inconclusive.

CCC(=O)Nc1sc2c(c1C(N)=O)CCC2	none
CCn1c(NCc2cccc(OC)c2OC)nc2ccccc21	Shiga inhibitor 26.4, Pf growth 48h inconclusive
C=Cn1c(C(=O)O)ccc1-c1ccc(CC)cc1	CHX counter 42, Pf growth 48h inconclusive, FBPA Giardia inh inconclusive
CC1=CC(=O)C(C(C)C)=C/C1=N/OC(=O)c1cccc([N+](=O)[O-])c1	Pf growth 96h inconclusive (no result: Pf growth 48h)
Cc1ccc(NC(=O)c2ccc3c(c2)CCN3S(C)(=O)=O)c(C)c1	Pf growth 48h inconclusive
NC(N)=Nc1ccc(N=C(N)N)cc1	Pf growth 48h inconclusive, Pf growth 96h 8.28µM
COc1ccc(/C=N/NC(=O)c2nn(-c3ccc(C)c(C)c3)c(=O)c3ccccc23)cc1	Pf growth 48h 13µM, Pf growth 96h inconclusive
COc1cccc(Nc2nc3cc(OC)ccc3cc2C#N)c1	Pf growth 96h 5.2µM
O=C(Nc1ccc(N2CCOCC2)nc1)c1ccc(C(F)(F)F)cc1	Pf growth 96h inconclusive (no result: NS1 inh)
O=C1SC(SCc2ccccc2)=N/C1=C\c1ccco1	Shiga inhibitor 47.7 (no result: Pf growth 96h)
O=C(/C=C/c1ccccc1)NCCSCc1ccccc1	Shiga inhibitor 44, Pf growth 48h inconclusive
Nc1c(S(=O)(=O)c2cccs2)c2nc3ccccc3nc2n1CC1CCCO1 (centres undefined)	Pf growth 48h inconclusive
COC(=O)/C(=C\c1cc(OC)c(OC)c(OC)c1)c1nc2ccccc2[nH]1	CHX counter 22, Pf growth 48h inconclusive
COc1ccc(C2C(=O)N(CCc3ccccc3)CC(=O)N2C2CCCCC2)cc1 (centres undefined)	Pf growth 96h 5.2µM (no result: Pf growth 48h)
CCOC(=O)c1[nH]c2ccc(OC)cc2c1NC(=O)/C=C/c1ccc2c(c1)OCO2	none
COc1ccc(OCCC(=O)N2CCCCC2)cc1	CHX counter 27, Shiga inhibitor 35 (no result: Pf growth 96h)
CCCCc1cc2c(cn1)C(=O)C(C)(OC(C)=O)C(=O)C2 (centres undefined)	none (no result: CHX counter, NS1 inh, Shiga inhibitor, Pf growth 48h, Pf growth 96h)
CC(=O)Nc1ccc(S(=O)(=O)n2nc(C)cc2C)cc1	Pf growth 96h 0.93µM
CCCCN(C(=O)CCSc1ccc(F)cc1)c1c(N)n(Cc2ccccc2)c(=O)[nH]c1=O	Pf growth 48h 12µM, Pf growth 96h 12µM (no result: CHX counter, NS1 inh, Shiga inhibitor, FBPA Giardia inh)
Cc1nnc(SCC(=O)Nc2nc3ccccc3s2)n(N)c1=O	none
c1ccc(-c2nc(N3CCN(c4ccccc4)CC3)nc(-n3ccnc3)n2)cc1	Pf growth 48h 4.1µM, Pf growth 96h inconclusive
CCOc1cc([N+](=O)[O-])cc2c1C(=O)Nc1ccccc1O2	CHX counter 25, Pf growth 48h inconclusive, Pf growth 96h inconclusive (no result: NS1 inh)
O=C(c1ccc([N+](=O)[O-])cc1)N1CCSC1c1ccccc1Cl (centres undefined)	Pf growth 48h inconclusive
COc1ccc(C(=O)CSc2cc(C)nc(SCC(=O)c3ccc(C)cc3)n2)cc1	none
C/C(=N/NC(=O)c1ccc(Br)o1)C(C)C	CHX counter 30, Shiga inhibitor 79, Pf growth 96h inconclusive
O=C(NCC1CCCO1)c1ccc(F)c2ccccc12 (centres undefined)	none
Cc1c(C2C(C#N)=C(N)N(c3cccc([N+](=O)[O-])c3)C3=C2C(=O)CCC3)cnn1C (centres undefined)	none
N#Cc1ccc2c(c1)C[C@]1(CCCCN3C(=O)c4ccccc4C3=O)OC3=C(C(=O)OC4(CCCCC4)C3)C2O1	Pf growth 48h inconclusive, Pf growth 96h inconclusive
O=C(O)c1ccccc1-c1c2cc(Br)c(=O)cc-2oc2[c]([Hg])c(O)c(Br)cc12	Pf growth 48h inconclusive, FBPA Giardia inh 22µM, Pf growth 96h 6.4µM (no result: CHX counter, NS1 inh, Shiga inhibitor)
CCOC(=O)c1c(C)[nH]c(C)c1C(=O)CSc1nnnn1-c1ccccc1	Pf growth 96h 12µM (no result: Pf growth 48h)
Cc1onc(-c2ccc3c(c2)OCO3)c1-c1ccc2[nH]ccc2c1	Shiga inhibitor 22.1, Pf growth 96h inconclusive
COc1ccccc1C(=O)Nc1ccnn1C1CCN(C)CC1	none (no result: FBPA Giardia inh)
COc1cc(C(=O)NCCC(C)C)ccc1OCc1ccc(Cl)cc1Cl	Pf growth 48h 10µM, Pf growth 96h 4.7µM
CCc1ccc(OCC(=O)Nc2ccc3c(c2)OCCO3)cc1	CHX counter 27.0
CCCn1c(Nc2nc3ccccc3n2C)nc2ccccc21	Pf growth 48h 7.4µM, FBPA Giardia inh inconclusive, Pf growth 96h 7.4µM
Cc1ccc(C)c(OCC(=O)O/N=C(\N)c2cccnc2)c1	CHX counter 19, Pf growth 48h inconclusive
COc1ccc(-c2cc(-c3ccccc3)no2)cc1	none (no result: CHX counter, NS1 inh, Shiga inhibitor, FBPA Giardia inh)
CCCOc1ccc(C(=O)NNC(=S)NC(=O)c2cccs2)cc1	Pf growth 48h inconclusive, FBPA Giardia inh inconclusive, Pf growth 96h inconclusive
O=C(CNC(=O)c1ccc(Br)o1)NC1CCCCC1	none
Oc1ccc(Cl)cc1CNCc1ccc(C(F)(F)F)cc1	Pf growth 48h 1.2µM, Pf growth 96h 5.9µM (no result: CHX counter, NS1 inh, Shiga inhibitor, FBPA Giardia inh)
O=C(Nc1ccc(F)cc1)N(CCCN1CCOCC1)Cc1cc2cc3c(cc2[nH]c1=O)OCCO3	CHX counter 37, Pf growth 48h 10µM
COc1ccc(OC)c(-c2cc(C(F)(F)F)c3c(n2)sc2c(O)cc(=O)[nH]c23)c1	none
CCCCn1c(N)c(N(CCOC)C(=O)c2ccc3c(c2)C(=O)N(c2cc(C)ccc2C)C3=O)c(=O)[nH]c1=O	none (no result: FBPA Giardia inh)
CCN(CC)C(NC(=O)c1ccccc1)C(=O)c1ccccc1 (centres undefined)	CHX counter 55
O=C(/C=C/c1ccc(Cl)cc1)NC(=S)Nc1ccccc1C(=O)O	none
COC(=O)C1=CN(c2ccc(OC)cc2)C=C(C(=O)OC)C1c1ccc(C)c([N+](=O)[O-])c1	NS1 inh inconclusive, Pf growth 48h 13.1µM
COc1ccc(C(=O)N2CCCC(CCC(=O)NCc3ccccc3F)C2)c(OC)n1 (centres undefined)	CHX counter 23, Pf growth 96h inconclusive
Cc1ccc2[nH]c(O)c(N=Nc3ccccc3C)c2c1	none
O=C(CCCSc1nnc(Nc2ccccc2F)s1)N1CCOCC1	CHX counter 39, Shiga inhibitor 59, Pf growth 48h inconclusive, Pf growth 96h inconclusive (no result: NS1 inh)
Cc1ccc(C(=O)NC(=S)Nc2ccccc2N2CCOCC2)cc1C	Pf growth 48h inconclusive (no result: FBPA Giardia inh)
O=C1CCC(c2ccccc2)=NN1c1nc2ccccc2s1	none (no result: CHX counter, Shiga inhibitor, Pf growth 48h, FBPA Giardia inh, Pf growth 96h)
CCc1nc(SCC(=O)Nc2cccc3ccccc23)[nH]c(=O)c1C	none
CC(C)C(NC(=O)c1ccccc1F)C(=O)Nc1nccs1 (centres undefined)	Pf growth 96h inconclusive (no result: NS1 inh)
CCCOc1ccc(C(=O)NNC(=S)NC(=O)c2ccco2)cc1	Pf growth 48h inconclusive, FBPA Giardia inh inconclusive, Pf growth 96h inconclusive
CCOC(=O)c1c(NC(=O)c2ccc(Br)o2)sc(C)c1CC	none
